Consider 58 compounds from PubChem BioAssay AID504692 (The Scripps Research Institute Molecular Screening Center, 2011).

Among all 340,000 compounds or so, about 2,000 (0.59%) were called active. Only a selection was taken, and actives are over-represented in it overall. A number with no mark means an inactive call. Cut-off read from the data, not from the text of the source: active = activation mostly above about 9.5% (no sharp cut-off); inactive = mostly below about 7.6%.

The target in the experiment is 5-hydroxytryptamine receptor 5A (Homo sapiens) (UniProt P47898). Briefly: activation of human 5-HT5A receptor – cell-based, luminescence, full-deck HTS, counter-screen for OPRM1-OPRD1 heterodimer agonist project, primary screen (AID 504692).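 Note: 0% = cells with vehicle only and 100% = reference agonist.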 As to conditions: HTR5A agonist assay, at 9.3 µM, hits give high values. In general terms: A counterscreen serves to expose hits that act by an unwanted route or on another target.
Sequence of 5-hydroxytryptamine receptor 5A (Homo sapiens) (P47898 whole entry, looked up): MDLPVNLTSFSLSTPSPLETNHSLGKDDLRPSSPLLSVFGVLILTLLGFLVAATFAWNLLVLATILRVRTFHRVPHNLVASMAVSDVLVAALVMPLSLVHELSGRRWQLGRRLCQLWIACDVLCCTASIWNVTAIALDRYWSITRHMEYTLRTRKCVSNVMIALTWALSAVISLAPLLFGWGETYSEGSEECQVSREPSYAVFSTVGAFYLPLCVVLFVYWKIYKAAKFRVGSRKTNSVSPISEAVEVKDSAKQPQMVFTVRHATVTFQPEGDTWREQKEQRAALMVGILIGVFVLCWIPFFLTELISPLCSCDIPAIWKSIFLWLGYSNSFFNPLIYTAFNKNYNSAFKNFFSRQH
Consider `Cc1ccc(Cc2cnc(N)s2)o1`, for which the activation was -3.06%.
The result for `CCOc1cc(/C=C2/N=C(c3ccc(C(C)(C)C)cc3)OC2=O)cc(Cl)c1OS(C)(=O)=O` reads 13.3% (active); that for `CN(CC(=O)Nc1ccc(F)cc1)CC(=O)Nc1ccc(Cl)c(S(=O)(=O)N2CCOCC2)c1`, 5.23%; that for `COc1ccc(C(CCN(Cc2ccc(OC)c(OC)c2)C(=O)CCl)c2ccccc2)cc1` (stereo not drawn), 44.4% (active).
As for `N#Cc1ccc(/C=C2\CCn3c2nc2cc(C(=O)O)ccc2c3=O)cc1`, the activation is -2.04%.
For `COc1ccccc1S(=O)(=O)NCc1ccc(C(=O)N(C)Cc2ccc(F)cc2)cc1` the value was 16.9% (active).
The result for `O=C(O)COc1ccc(/C=N/O)cc1Br` reads 1.32%.
The result for `COC(=O)c1cc(C)sc1NC(=O)CC1Nc2ccccc2NC1=O` (stereo not drawn) reads 2.14%; that for `Cc1ccc2sc(N(CCN(C)C)C(=O)/C=C/c3cccs3)nc2c1C`, 6.97%; that for `O=S(=O)(NCc1cccnc1)c1ccc(Cl)nc1`, -5.88%.
For the compound `COc1ccc(NC(=O)CSc2nnc(-c3ccccc3F)n2C2CC2)cc1S(N)(=O)=O`, the activation was -5.29%.
The result for `O=S(=O)(NN=C1CCCCCCC1)c1ccc(Br)cc1` reads 9.89% (active); that for `CCN(CC)CCNC(=O)CCCCCn1c(=O)[nH]c2cc(C(=O)OC)ccc2c1=O`, 1.57%; that for `O=c1/c(=C/c2ccc(CNS(=O)(=O)c3ccccc3)o2)sc2n1CCN=2`, -6.78%.
On to `COc1ccc(C(=O)C2CCCN(C(=O)c3ccc(OC)o3)C2)c(C)c1` (stereo not drawn), for which the activation was -0.4%.
The result for `COc1cc2ccccc2cc1C(=O)N(CCN(C)C)c1nc2c(F)cccc2s1` reads 0.73%; that for `CN(Cc1ccccc1F)C(=O)C(Cc1ccccc1)NC(=O)c1ccccc1` (stereo not drawn), -1.74%; that for `COc1ccccc1N(C)S(=O)(=O)c1ccc(C(=O)NC2CCCCCC2)cc1`, 2.54%.
For `Cc1c(C(=O)OCC(=O)N(CCC#N)c2ccccc2)oc2c1ccc1ccccc12` the value was 53% (active); for `O=C(NCC(c1cccs1)N1CCOCC1)c1cc(-c2ccccn2)nc2ccccc12` (stereo not drawn), 1.25%.
For `COc1cc2c(cc1NC(=O)COC(=O)/C=C/c1ccccc1)oc1ccccc12` the value was 1.5%; for `CCCOc1cccc(C(=O)Nc2ccccc2C(=O)N2CCN(C)CC2)c1`, -7.36%; for `CCOc1ccc(NC(=O)Nc2cc(C)on2)cc1`, 14.5% (active).
Regarding `COc1ccc(C(=O)NCc2ccc(Cl)cc2)cc1S(=O)(=O)N1CCCC1`, the activation was -0.47%.
For `CCCCOC(=O)NCN1C(=O)C2C3C=CC(C3)C2C1=O` (stereo not drawn) the value was 9.49% (active); for `Nc1ccc(C(=O)N2CCN(S(=O)(=O)c3ccc(Cl)cc3)CC2)cc1[N+](=O)[O-]`, -1.02%.
Consider `CC(=O)c1c(C)[nH]c(C(=O)OCC(=O)NCCC(C)C)c1C`, for which the activation was -1.47%.
For `CCC(C)C(N=C1NS(=O)(=O)c2ccccc21)C(=O)N1CCC(C)CC1` (stereo not drawn) the value was -4.84%; for `COc1ccc(C(=O)NC(=S)Nc2ccc(Cl)cn2)cc1OC`, 0.47%; for `CC(C)(C)OC(=O)N1CCC(NC(=O)c2[nH]cnc2C(=O)N[C@@H](Cc2ccccc2)C(=O)OCc2ccccc2)CC1`, 38% (active).
For `C[C@@H](CN1CCC[C@H]1CN1C(N)=NC[C@@H]1Cc1ccccc1)N1C[C@@H](Cc2ccccc2)N(CCCC2CCCC2)C1=N` the value was -7.1%; for `Cc1c(C(=O)N2CCCc3ccccc32)oc2ccccc12`, 5.91%; for `O=C1COc2ccc(C(=O)COC(=O)C3CC(O)CN3S(=O)(=O)c3ccc(Cl)cc3)cc2N1` (stereo not drawn), 2.08%.
For `CN(CC(=O)NCc1ccc(Cl)cc1)S(=O)(=O)c1cccs1` the value was 1.02%; for `O=C(CCN1CCCCC1)N=Nc1c(O)[nH]c2ccccc12`, -0.47%.
With `Cc1cccc(OCCC(=O)Nc2ccccc2C(N)=O)c1`, the activation was 1.89%.
The result for `CCOC(=O)COn1c(=O)c(-c2ccc(OCC)cc2)[n+]([O-])c2ccccc21` reads -0.87%; that for `CCOC(=O)c1c(-c2ccc(C)cc2C)csc1NC(=O)CSc1nnnn1C`, 0.24%.
For `COc1ccc(CNC(=O)CN(Cc2ccccc2Cl)C(=O)c2csnn2)cc1` the value was 0.86%.
Take `Cc1nn(CC(=O)NCc2ccccn2)c(C)c1[N+](=O)[O-]`: the activation was -1.81%.
For `CC(C)OC(=O)c1ccc(NCc2cc(O)ccc2O)cc1Cl` the value was 3.07%.
As for `COc1ccc2oc(=O)cc(-c3cc4ccccc4o3)c2c1`, the activation is 10.7% (active).
As to `Cc1cccc(OC(=O)c2sc3ncn(C)c(=O)c3c2C)c1`, the activation was -4.42%.
For `Cc1cc(C)c(S(=O)(=O)N(C)CC(=O)NCC2CCCO2)c(C)c1` (stereo not drawn) the value was 8.59%.
For `CC(=O)Nc1ccc(S(=O)(=O)NC(C)C(=O)OCC(=O)NC2CCCC2)cc1` (stereo not drawn) the value was 3.96%.
The result for `COc1c(Cl)cc(C(=O)Nc2ccc(Cl)cn2)cc1Cl` reads 18.5% (active); that for `CCOc1ccc(NC(=O)c2cc(C)nc3ccccc23)cc1`, 6.43%.
With `COc1ccc(C(=O)NC(=S)Nc2ccccc2N2CCN(S(C)(=O)=O)CC2)cc1OC`, the activation was -1.57%.
The result for `CSCCC(NS(=O)(=O)/C=C/c1ccccc1)C(=O)N1CCC(C)CC1` (stereo not drawn) reads -0.99%; that for `Cc1ccc(S(=O)(=O)N2CCN(C(=O)COC(=O)/C=C/c3cccc(Cl)c3)CC2)c(C)c1`, 8.67%.
For the compound `CC(=O)N1CCN(c2ccccc2NC(=S)NC(=O)c2cc3ccccc3o2)CC1`, the activation is 16.4% (active).
For `Cc1ccc(C(=O)NC2CCN(C(=O)Nc3ccc(F)cc3)CC2)cc1` the value was 4.38%; for `CC(OC(=O)CCc1nc(=O)c2ccccc2n1C)C(=O)NCc1ccc2c(c1)OCO2` (stereo not drawn), -4.46%.
For `C=CCOC(=O)C1=C[C@@H](c2ccc3c(c2)OCO3)C[C@@H](OCCCCO)O1` the value was -2.46%; for `COc1cc(SC#N)ccc1N=Cc1c(C)[nH]n(-c2ccc(C)cc2)c1=O`, 11.4% (active); for `O=C1CC(Cc2ccc(Cl)cc2)C(=O)N1c1cc(Cl)ccn1` (stereo not drawn), 5.44%.
For `O=C(NC1(C(F)(F)F)N=C2SCCN2C1=O)c1ccco1` (stereo not drawn) the value was 3.99%; for `COc1ccc(CN2CCN(C(=O)CCC(=O)Nc3nnc(C(C)C)s3)CC2)cc1F`, 2.2%.
